# According to PubChem BioAssay AID1835 (Johns Hopkins Ion Channel Center, 2009):
# Screen size: about 2,400 compounds; about 750 (31%) were called active. The list shows a part of the results. Values without a mark were called inactive.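 How the source made its calls: active means median signal gain over dofetilide-blocked control wells reaching their mean plus 3 SD, so readout 1 at least 0; inactive means the rest.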
# Molecular target: Voltage-gated inwardly rectifying potassium channel KCNH2 (Homo sapiens) (UniProt Q12809)
# Sequence (Q12809 whole entry, looked up): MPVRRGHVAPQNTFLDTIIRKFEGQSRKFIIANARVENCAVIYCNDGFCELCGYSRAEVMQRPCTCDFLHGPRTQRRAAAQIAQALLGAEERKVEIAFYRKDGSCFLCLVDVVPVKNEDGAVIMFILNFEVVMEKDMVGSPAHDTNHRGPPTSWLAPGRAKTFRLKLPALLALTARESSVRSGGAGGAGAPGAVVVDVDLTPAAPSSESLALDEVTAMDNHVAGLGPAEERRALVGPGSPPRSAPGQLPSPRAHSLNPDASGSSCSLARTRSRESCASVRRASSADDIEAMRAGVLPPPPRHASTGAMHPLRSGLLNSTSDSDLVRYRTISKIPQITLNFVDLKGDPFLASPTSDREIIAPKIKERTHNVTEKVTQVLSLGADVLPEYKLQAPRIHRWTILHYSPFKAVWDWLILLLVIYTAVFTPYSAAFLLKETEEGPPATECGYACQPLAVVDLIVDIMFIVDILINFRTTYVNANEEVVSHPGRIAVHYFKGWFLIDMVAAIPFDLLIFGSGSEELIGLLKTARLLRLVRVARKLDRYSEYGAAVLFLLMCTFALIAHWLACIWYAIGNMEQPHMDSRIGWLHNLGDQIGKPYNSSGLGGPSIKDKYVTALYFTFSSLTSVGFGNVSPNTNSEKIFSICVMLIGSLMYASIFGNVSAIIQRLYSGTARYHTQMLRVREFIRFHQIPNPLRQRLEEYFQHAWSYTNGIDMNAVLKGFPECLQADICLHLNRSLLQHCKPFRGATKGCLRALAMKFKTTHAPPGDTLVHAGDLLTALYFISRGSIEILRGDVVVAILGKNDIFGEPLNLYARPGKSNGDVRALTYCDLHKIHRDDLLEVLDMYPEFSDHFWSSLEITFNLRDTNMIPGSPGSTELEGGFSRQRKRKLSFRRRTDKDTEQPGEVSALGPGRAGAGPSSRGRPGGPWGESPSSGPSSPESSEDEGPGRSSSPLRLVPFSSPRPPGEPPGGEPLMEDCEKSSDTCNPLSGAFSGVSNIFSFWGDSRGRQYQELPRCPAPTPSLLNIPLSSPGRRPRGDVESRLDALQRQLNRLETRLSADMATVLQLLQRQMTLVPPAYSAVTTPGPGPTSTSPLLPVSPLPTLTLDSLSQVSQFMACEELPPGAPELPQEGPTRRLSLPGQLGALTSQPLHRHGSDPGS
# Test: hERG protection against dofetilide inhibition, confirmation, cell-based, thallium flux, duplicate retest, dofetilide IC70 (AID 1835)
# Settings: hERG cell line, FluxOR thallium flux, dofetilide-blocked; at 10 µM; active compounds read high
row,SMILES,"activity increase over dofetilide control, less the hit threshold"
1,O=C(CNCC1CCCO1)N1CCCCCC1 (stereo not given),-11%
2,CCSc1nnc(NC(=O)CC(C)C)s1,3% (active)
3,C/C(=N\NC(=O)c1cc2ccccc2cc1O)c1cc2ccccc2o1,95% (active)
4,CCCc1nnc(NC(=O)CN2CCOCC2)s1,-19%
5,CCCCOC(=O)Cn1c2ccc(OC)cc2c2nc3ccccc3nc21,-28%
6,C=CCNC(=S)NC(=O)c1ccc(C)c(Br)c1,-8%
7,O=C(O)CCCCCNc1nc(=S)[nH]c2ccccc12,-7%
8,CC1=NN(c2ccccc2)C(=O)/C1=C/c1ccc(-c2ccc(C)c(C(=O)O)c2)o1,-18%
9,O=C(CCC(=O)Nc1ccccc1)NNC(=O)c1ccco1,-12%
10,O=C(NCCCN1CCCC1=O)c1ccc(OC(F)(F)F)cc1,-18%
11,CC1CCN(C(=O)CSc2nnc(CNC(=O)c3ccco3)o2)CC1,-15%
12,CC1(OC(=O)C2CCCC2)C(=O)C=C2C=C(c3ccc(C#N)cc3)OC=C2C1=O (stereo not given),-18%
13,CCCCCN(C(=O)CCC(=O)OCC(=O)N(C)C1CCCCC1)c1c(N)n(CCCC)c(=O)[nH]c1=O,-12%
14,Cc1ccc(-c2csc3nc[nH]c(=S)c23)cc1C,36% (active)
15,CCCCC(=O)Nc1ccc(NCc2ccc(C)s2)cc1,14% (active)
16,Cc1cc(C(=O)N/N=C/c2ccc(O)c([N+](=O)[O-])c2)n[nH]1,-13%
17,Cc1cc(C)c(S(=O)(=O)NCc2ccccn2)c(C)c1,-6%
18,O=C(NC(=S)Nc1cccc(Cl)c1N1CCCCC1)c1cccs1,-10%
19,COc1ccc(CC(=O)Nc2ccccc2Oc2ccccc2)cc1,-13%
20,CC(=O)N1CCc2cc(S(=O)(=O)N3c4ccccc4CC3C)ccc21 (stereo not given),-14%
21,CCC1SC2=NC(C)=C(C(=O)OC)C(c3ccc(C(=O)OC)cc3)N2C1=O (stereo not given),-1%
22,CCN1CCCC(CO)(Cc2ccccc2)C1 (stereo not given),-8%
23,Cc1ccc(OCC(=O)NC(=S)Nc2ccc(Br)cn2)cc1,13% (active)
24,COc1ccccc1C(=O)NNC(=O)C(=O)NC1CCCCC1,49% (active)
25,O=c1c2[nH]c3ccccc3c2nc2n1CCCS2,3% (active)

row,SMILES,"activity increase over dofetilide control, less the hit threshold"
1,CCCOc1ccc(C(=O)NNC(=S)NC(=O)c2cccs2)cc1,-44%
2,C=CCn1c(O)c(N=NC(=S)Nc2ccc(OC)cc2)c2ccccc21,4% (active)
3,O=c1c2ccccc2nc(-c2cccc(Cl)c2)n1O,39% (active)
4,CCOc1ccc(OCC(=O)OCC(=O)N2CCN(C(=O)c3ccco3)CC2)cc1,-2%
5,COc1ccc(OC(=O)Cc2cccc3ccccc23)cc1,-13%
6,O=C(N/N=C/c1ccc2cccc(OCc3ccccc3)c2n1)c1ccc(Br)cc1,-9%
7,Clc1ccc(N=NN2CCOCC2)cc1,-8%
8,O=C(N/N=C/c1ccsc1)C1CC1,-4%
9,COc1cc(OC)cc(C(=O)NC(=S)N(Cc2ccccc2)C(C)C)c1,30% (active)
10,Cc1ccc(Cn2c(=S)[nH]c3ccccc3c2=O)cc1,3% (active)
11,C/C(=N\Nc1nc(C)c(C)s1)c1ccc([N+](=O)[O-])cc1,22% (active)
12,Cc1cccc(OCC(=O)NC(=S)N2CCCc3ccccc32)c1,-10%
13,Cc1ccc(OCCC(=O)OC(C)C(=O)Nc2ccc(Cl)cn2)cc1 (stereo not given),-11%
14,CNC(=O)c1[nH]cnc1C(=O)Nc1ccccn1,-18%
15,CC(C)(C)NC(=O)C(=O)NNC(=O)c1ccc(C(C)(C)C)cc1,38% (active)
16,Cc1cc(C)cc(OCc2nnc(SCC(=O)Nc3ccccc3)o2)c1,-19%
17,S=c1[nH]c2ccccc2n2cccc12,-4%
18,CCCNC(=O)N(C)c1nncnc1C(=O)NC,-7%
19,COCCn1c(=S)[nH]c2sc3c(c2c1=O)CCC(C)C3 (stereo not given),44% (active)
20,CCOC(=O)c1[nH]cnc1C(=O)Nc1ccc([N+](=O)[O-])cc1,-13%
21,COc1ccc(C)cc1NC(=O)C(=O)NNC(=O)c1ccco1,55% (active)
22,CSc1nc2c(c(=O)[nH]1)C(c1ccc(Cl)cc1)CC(=O)N2 (stereo not given),113% (active)
23,CCOC(=O)Cc1nc2ccccc2o1,5% (active)
24,O=[N+]([O-])c1ccc(-c2ccc(/C=N/n3cnnc3)o2)c(Br)c1,12% (active)
25,O=C(NC(=S)Nc1cc(C(F)(F)F)ccc1N1CCOCC1)c1ccco1,10% (active)
